Experimental findings from PubChem BioAssay (Tox21) are described below.

SMILES strings stand for the structures. Unmarked numbers belong to inactive results. Inconclusive results are not listed. Active and inactive are the calls of the source. Unless noted, calls come from the whole dose curve; as a rule, active = well fitted curve in the direction sought with a large enough effect in the repeat runs; inconclusive = weak or mixed curves; inactive = no such curve, though single readings can be large; an effect the other way counts as inactive or inconclusive.

Assay [1] in a line: qHTS assay to test for compound auto fluorescence at 535 nm (green) in HEK293 cells (AID 720680). A general note: Quantitative high-throughput screening tests each substance at several concentrations.
Assay [2] can be described thus: qHTS assay to test for compound auto fluorescence at 460 nm (blue) in HEK293 cell free culture (AID 720681). In outline:
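Test compounds were pinned into cell-free culture medium (DMEM with 10% FBS) and fluorescence was read directly at Ex/Em 405/460 nm. Signals were expressed as fluorescence equivalents of triamterene, with DMSO vehicle as control.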

Assay [3] is described as follows: qHTS assay to test for compound auto fluorescence at 535 nm (green) in HEK293 cell free culture (AID 720682). Summed up:
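Green-label autofluorescence (485 nm excitation, 535 nm emission) measured on compound added to cell-free culture medium (DMEM, 10% FBS). Output is expressed relative to fluorescein.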

A short description of assay [4]: qHTS assay to test for compound auto fluorescence at 590 nm (red) in HEK293 cell free culture (AID 720683). In outline:
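Tox21 10K library compounds were pinned into cell-free DMEM with 10% FBS and fluorescence was read at excitation 540 nm. Activity is expressed as Rose Bengal sodium equivalency.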

A short description of assay [5]: qHTS assay to test for compound auto fluorescence at 590 nm (red) in HepG2 cell free culture (AID 720684). In outline:
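Ex 540 / Em 590 nm read of compound in cell-free MEM (10% FBS). Rose Bengal sodium reference.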

The nature of assay [6]: qHTS assay to test for compound auto fluorescence at 460 nm (blue) in HepG2 cell free culture (AID 720685). In outline: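 Cell-free plates of MEM plus 10% FBS received 23 nL compound or DMSO vehicle; blue-channel (405/460 nm) intensity scored against triamterene as reference fluorophore.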
A short description of assay [7]: qHTS assay to test for compound auto fluorescence at 535 nm (green) in HepG2 cell free culture (AID 720686).
The nature of assay [8]: qHTS assay to test for compound auto fluorescence at 460 nm (blue) in HepG2 cells (AID 720687). In outline: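 Cells (2,000/well in MEM with 10% FBS) attached overnight at 37 C, then were exposed to compound or DMSO for 1 hr at 37 C, 5% CO2. Fluorescence read at Ex/Em 405/460 nm, expressed as triamterene-equivalent signal.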
Assay [9] has as its target Glucocorticoid receptor (Homo sapiens) (UniProt P04150). Put plainly: qHTS assay to identify small molecule agonists of the glucocorticoid receptor (GR) signaling pathway (AID 720691; active = well fitted activation curve with a large enough effect in the signal ratio in the repeat runs, not every such curve was filed as active; the % refers to the signal ratio). Summed up:
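Cells: GR-bla HeLa, endogenous GR with stably integrated GRE-beta-lactamase reporter. Treatment 18 h, 37 C, compounds delivered in DMSO. Detection via LiveBLAzer B/G FRET substrate, 2 h RT, fluorescence intensity.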

Assay [10] has the same target. Put plainly: qHTS assay to identify small molecule antagonists of the glucocorticoid receptor (GR) signaling pathway (AID 720692; active = well fitted inhibition curve with a large enough effect in the signal ratio in the repeat runs, not every such curve was filed as active; the % refers to the signal ratio). In outline:
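Quantitative HTS in antagonist format: HeLa cells expressing endogenous GR and a stably integrated GRE-bla reporter, stimulated with 5 nM dexamethasone (final) alongside test compounds for 18 h.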

Assay [11] can be described thus: qHTS assay to identify small molecule antagonists of the glucocorticoid receptor (GR) signaling pathway - cell viability counter screen (AID 720693). Note: nearly all actives have a fitted effect of over 55% in size.
Assay [12] can be described thus: qHTS assay for identifying genotoxic compounds that show differential cytotoxicity against isogenic chicken DT40 cell lines with known DNA damage response pathways - wild type cell line (AID 743012). Note: nearly all actives have a fitted effect of over 60% in size. Note: potency is the fitted concentration of half-maximal effect. In outline: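 Luminescent ATP viability signal (CellTiter-Glo, 30 min RT) recorded after wild type DT40 cells were incubated with compounds for 40 h at 37 C/5% CO2.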

A short description of assay [13]: qHTS assay for identifying genotoxic compounds that show differential cytotoxicity against isogenic chicken DT40 cell lines with known DNA damage response pathways - Rev3 mutant cell line (AID 743014). Note: nearly all actives have a fitted effect of over 55% in size. Note: potency is the fitted concentration of half-maximal effect.
Assay [14] is described as follows: qHTS assay for identifying genotoxic compounds that show differential cytotoxicity against isogenic chicken DT40 cell lines with known DNA damage response pathways - Rad54/Ku70 mutant cell line (AID 743015). Note: nearly all actives have a fitted effect of over 60% in size.
A short description of assay [15]: qHTS assay to identify small molecule antagonists of the androgen receptor (AR) signaling pathway - cell viability counter screen (AID 743033; note: nearly all actives have a fitted effect of over 45% in size).
The nature of assay [16]: qHTS assay to identify small molecule antagonists of the androgen receptor (AR) signaling pathway using the MDA cell line - cell viability counter screen (AID 743041; note: nearly all actives have a fitted effect of over 45% in size). Summed up:
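In this qHTS counter assay, fluorescence intensity after CellTiter-Fluor addition indicated viability of MDA-kb2 AR-luc cells given compounds and R1881 for 16 h at 37C.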

The target in assay [17] is Androgen receptor (Homo sapiens) (UniProt P10275). As to the kind of experiment: qHTS assay to identify small molecule agonists of the androgen receptor (AR) signaling pathway using the MDA cell line (AID 743040; note: nearly all actives have a fitted effect of over 20% in size). In outline: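 Cell-based luciferase reporter: MDA-kb2, MMTV promoter (AR + GR response elements). 16 h compound exposure at 37C; ONE-Glo, 30 min RT, luminescence.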
Chain of Androgen receptor (Homo sapiens) (P10275 whole entry, looked up): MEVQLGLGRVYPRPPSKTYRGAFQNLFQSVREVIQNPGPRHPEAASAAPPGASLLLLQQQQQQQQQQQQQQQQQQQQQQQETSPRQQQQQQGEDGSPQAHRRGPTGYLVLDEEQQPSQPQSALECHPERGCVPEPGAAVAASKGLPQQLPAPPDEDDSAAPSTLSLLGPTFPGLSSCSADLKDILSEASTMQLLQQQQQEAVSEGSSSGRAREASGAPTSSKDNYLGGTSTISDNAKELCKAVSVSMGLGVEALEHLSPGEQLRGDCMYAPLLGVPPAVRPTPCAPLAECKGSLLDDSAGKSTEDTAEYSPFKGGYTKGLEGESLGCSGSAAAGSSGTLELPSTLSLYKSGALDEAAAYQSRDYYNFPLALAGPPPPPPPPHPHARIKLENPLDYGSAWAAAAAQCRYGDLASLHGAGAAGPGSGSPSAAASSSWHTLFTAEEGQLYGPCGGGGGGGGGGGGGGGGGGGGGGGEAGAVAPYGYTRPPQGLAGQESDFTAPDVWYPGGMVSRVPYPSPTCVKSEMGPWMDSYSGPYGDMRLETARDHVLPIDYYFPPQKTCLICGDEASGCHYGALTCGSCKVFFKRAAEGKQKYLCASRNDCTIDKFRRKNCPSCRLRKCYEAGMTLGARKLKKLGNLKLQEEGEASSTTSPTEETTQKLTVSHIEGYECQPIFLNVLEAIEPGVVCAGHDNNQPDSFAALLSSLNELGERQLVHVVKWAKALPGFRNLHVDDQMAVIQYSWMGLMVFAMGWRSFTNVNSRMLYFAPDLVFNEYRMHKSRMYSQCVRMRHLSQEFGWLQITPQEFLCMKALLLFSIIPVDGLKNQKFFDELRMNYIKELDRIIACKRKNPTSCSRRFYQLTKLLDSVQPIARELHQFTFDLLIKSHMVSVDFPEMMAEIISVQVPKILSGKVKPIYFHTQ

Assay [18] shares this target. Put plainly: qHTS assay to identify small molecule antagonists of the androgen receptor (AR) signaling pathway using the MDA cell line (AID 743042; note: nearly all actives have a fitted effect of over 55% in size). In outline: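 MDA-kb2 cells (human breast carcinoma, stably carrying an MMTV-luciferase reporter responsive to AR and GR) were plated at 3,000 cells/well and preincubated 5 hr at 37C, then given compound plus R1881 agonist for 16 h. ONE-Glo luminescence was read.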

Chain of Glucocorticoid receptor (Homo sapiens) (P04150 whole entry, looked up): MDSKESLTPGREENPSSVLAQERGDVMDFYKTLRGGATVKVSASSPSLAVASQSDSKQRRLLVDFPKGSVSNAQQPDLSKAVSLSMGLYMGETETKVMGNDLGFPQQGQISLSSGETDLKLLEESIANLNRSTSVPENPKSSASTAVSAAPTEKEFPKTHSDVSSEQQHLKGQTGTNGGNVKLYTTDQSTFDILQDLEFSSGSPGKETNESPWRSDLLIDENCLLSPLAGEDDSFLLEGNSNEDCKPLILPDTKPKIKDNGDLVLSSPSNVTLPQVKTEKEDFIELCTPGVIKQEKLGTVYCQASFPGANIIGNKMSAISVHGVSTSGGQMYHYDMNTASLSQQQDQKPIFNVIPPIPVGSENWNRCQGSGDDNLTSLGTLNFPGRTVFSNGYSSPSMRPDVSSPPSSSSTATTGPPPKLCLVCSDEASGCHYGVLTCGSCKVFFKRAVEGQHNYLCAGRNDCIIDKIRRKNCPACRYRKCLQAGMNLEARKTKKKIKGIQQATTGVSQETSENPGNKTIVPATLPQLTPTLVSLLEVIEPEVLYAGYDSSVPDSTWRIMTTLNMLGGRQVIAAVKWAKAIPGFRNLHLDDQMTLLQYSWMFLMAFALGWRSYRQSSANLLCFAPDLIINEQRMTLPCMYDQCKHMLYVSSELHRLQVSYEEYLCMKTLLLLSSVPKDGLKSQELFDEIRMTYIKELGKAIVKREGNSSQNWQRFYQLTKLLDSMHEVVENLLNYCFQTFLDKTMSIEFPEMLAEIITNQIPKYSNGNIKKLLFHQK

For `Oc1ccc(C(O)CNCCCCCCNCC(O)c2ccc(O)c(O)c2)cc1O` (stereo unspecified), the compound was classed as inactive in [1], in assay [3], in [4], in [5] and in assay [7]. Besides, the Potency result in [2], in [6], in assay [8], in [9], in assay [10] and in assay [11] was “inactive” throughout. Moreover, the Potency in [12] is 26.6 µM (active); in [13], 29.8 µM (active).

`CC(CN)CCCN` (stereo unspecified): the outcome in assay [1], in [3], in assay [4], in assay [5] and in [7] was inactive. Also, the Potency entry in [2], in assay [6], in assay [8], in [9], in assay [10] and in assay [11] was “inactive” each time. Further, the Potency result in assay [12], in [13], in assay [14], in assay [15] and in assay [16] was “inactive” throughout.

Regarding `CN1CCN(C2=Nc3ccccc3Sc3ccc(Cl)cc32)CC1`, the result in assay [1], in assay [3], in assay [4], in assay [5] and in assay [7] was inactive. Moreover, the Potency result in assay [2], in assay [6], in assay [8], in [9], in [10] and in assay [11] was “inactive” throughout. Further, the Potency entry in assay [17], in [16] and in [18] was “inactive” throughout. For the same compound, the results for the Potency in assay [12] and in assay [13] were 8.41 µM (active) and 6.68 µM (active), respectively.

`CC(C)CC=O`: the call in assay [1], in [3], in [4], in [5] and in [7] was inactive. The Potency result in [2], in assay [6], in assay [8], in [9], in assay [10] and in assay [11] was “inactive” in each case. The Potency result in assay [12], in assay [13], in [15] and in [16] was “inactive” throughout.

On to `NCCCOCCOCCOCCCN`, for which the call in assay [1], in [3], in assay [4], in assay [5] and in assay [7] was inactive. Further, the Potency result in assay [2], in [6], in assay [8], in assay [9], in assay [10] and in [11] was “inactive” each time. In addition, in assay [15], the Potency entry is “inactive”. Besides, the figures for the Potency in [12] and in assay [13] were 5.45 µM (active) and 10.9 µM (active), respectively.

`O=C(NN1CCCC1)NS(=O)(=O)c1ccc(Cl)cc1`: the result in [1], in assay [3], in [4], in [5] and in [7] was inactive. For the same compound, the Potency result in assay [2], in [6], in assay [8], in assay [9], in assay [10] and in assay [11] was “inactive” in each case. Further, the Potency entry in [12], in [13], in [14], in assay [15] and in assay [16] was “inactive” in each case.

As for `CCN(CCO)CCCC(C)Nc1ccnc2cc(Cl)ccc12` (stereo unspecified), the compound was classed as inactive in assay [1], in [3], in [4], in assay [5] and in [7]. The Potency entry in assay [2], in assay [6], in [8], in [9], in assay [10] and in assay [11] was “inactive” throughout. For the same compound, the Potency entry in assay [15] and in assay [16] was “inactive” throughout. In addition, the Potency was 29.8 µM (active) in assay [12] and 23.7 µM (active) in assay [13].

On to `NCc1ccccc1`, for which the compound was classed as inactive in assay [1], in [3], in assay [4], in [5] and in assay [7]. In addition, the Potency entry in [2], in assay [6], in assay [8], in [9], in assay [10] and in assay [11] was “inactive” in each case. Besides, the Potency entry in assay [12], in assay [13], in assay [14], in assay [15] and in [16] was “inactive” throughout.
